PubChem BioAssay (EPA / NIEHS)
Activity calls are given as the source filed them. The calls were made as follows: active = hit-call score of the fitted dose curve at least 0.9, where 1 is the maximum; inactive = score below 0.9.

Read-out: Cytochrome P450 7A1 (Homo sapiens) (UniProt P22680)
Experiment: LTEA_HepaRG_CYP7A1: Life Technologies and Expression Analysis (LTEA) Assay for Cytochrome P450 7A1 (CYP7A1) using HepaRG (AID 2283496)
Conditions: mRNA level, 48 h; actives raise or lower the signal
Method: LTEA_HepaRG is a cell based, multiplexed-readout assay that uses HepaRG, a human liver cell line, with measurements taken at 48 hours after chemical dosing on a 96-well plate.LTEA_HepaRG_CYP7A1 is one of 102 assay component(s) measured in the LTEA HepaRG cell culture assay. It is a marker of NR mediated metabolism.Data from the assay component LTEA_HepaRG_CYP7A1 was analyzed into 1 endpoint. This assay endpoint, LTEA_HepaRG_CYP7A1, was analyzed with bidirectional fitting relative to DMSO as the negative control and baseline of activity. Using a type of inducible reporter, measures of mRNA induction for gain or loss-of-signal activity can be used to understand regulation of transcription factor activity. To generalize the intended target to other relatable targets, this assay endpoint is annotated to the cyp intended target family, where the subfamily is xenobiotic metabolism.
A total of 1060 chemcials from the ToxCast library were tested in eight-point concentration-response experiments. Cell culture and cytotoxicity assays were conducted at Thermo Fisher Scientific's Custom Services facility (Madison, WI). A single lot of human HepaRG cells (Thermo Fisher Scientific, Frederick, MD) was used for the cell culture experiments. 96-well format collagen type I coated plates of human HepaRG cells were prepared using established methods. Briefly, cryopreserved HepaRG cells were thawed, plated at a density of approximately 100,000 cells/well in HepaRG Thaw, Plate, and General Purpose media (HPRG770, Thermo Fisher Scientific), and incubated for 48 hours. 0.5% DMSO was selected as vehicle control to balance the requisite need of DMSO in HepaRG cultures to maintain differentiation (for example, baseline metabolism, proportions of hepatocytes vs. cholangiocytes), while enabling further hepatic receptor pathway activation (for example, PXR and CAR) in response to chemical exposure. 48 hours after plating, the culture medium was replaced with HepaRG Serum-Free Incudtion Media. Cells were exposed to each test chemical in duplicate and maintained in CO2 incubators for another 48 hours. Chemical plates were thawed to room temperature and 200x concentrations of treatment groups were prepared. 8-point conentration-reponse curves were made with the highest exposure at 100 uM, followed by half-log dilutions, all in 0.5% DMSO. Each test plate contained variouse controls, induction positive controls (1mM phenobarbital), cytotoxicity positive controls ([…] aflatoxin B1), vehicle controls (0.5% DMSO), and total lysis controls (0.5% DMSO). Cell morphology images were taken using an Essen IncuCyte FLR automated microscope, with six 96-well plates imaged in about 24 minutes. Images were captured and exported and JPEG files. Spent culture media was transfered to black-well plates for the LDH assay, and remaining media was sorted at -80 C for later use. Cells were treated with RLT buffer and frozen until shipped for gene expression analysis. Total RNA was isolated from the cell suspension in 75 uL of Buffer RLT (Qiagen, Germantown, MD 20874) by Quintiles/Expression Analysis (Durham, NC) using a custom isolation procedure. Total RNA from each plate well was transferred to a preamplification plate. Fluidigm's 96.96 Dynamic ArrayTM (Fluidigm, Amsterdam, the Netherlands) technology was used for gene expression analyses by quantitative reverse transcription polymerase chain reaction (qRT-PCR, performed by Quintiles/Expression Analysis, Durham, NC)89. Standard TaqManTM Assays (Applied Biosystems/ThermoFisher Scientific, Foster City, CA) were used to assess the expression of 93 genes selected based on their selectivity and sensitivity to important hepatic receptors known to be modulated by environmental chemicals; importance in human hepatocyte functionality; and hepatotoxicity. […]

outcome, inactive:
O=C(O)CC(O)(CC(=O)O)C(=O)O, COC(=O)CCC(=O)OC, O=C1CCCCC1, CCCCCCCC(=O)OC, c1ccc2occc2c1, CCCCCCC(CCCCCCCCCCC(=O)OCC(COC(C)=O)OC(C)=O)OC(C)=O (stereo not given), C=CCCCCCCCCCCCC, CCOCCOCCO, OCC(CO)n1cnc(-c2ccc(F)cc2)c1-c1ccnc(Oc2ccccc2)n1, C#CC(O)C(CC)CCCC (stereo not given), CC(=O)OCC(COC(C)=O)OC(C)=O, N[C@@H](Cc1c[nH]c2ccccc12)C(=O)O, COc1ccc(OC(F)(F)F)cc1CN[C@H]1CCCN[C@H]1c1ccccc1, CCCC[C@H]1CN(CC2CCOCC2)C(=O)OC12CCN(C1(C)CCN(C(=O)c3c(C)ncnc3C)CC1)CC2, Oc1ccc(O)cc1, CO[C@@H]1COCC[C@@H]1N[C@@H]1CC[C@@](C(=O)N2CCc3ncc(C(F)(F)F)cc3C2)(C(C)C)C1, O=C1O[C@H]([C@H](O)CO)C(O)=C1O, NC=O, CC(C)COC(=O)CCCCC(=O)OCC(C)C, CC(=O)S[C@H](C(=O)N[C@H]1Cc2ccccc2[C@H]2CCC[C@@H](C(=O)O)N2C1=O)C(C)C, CCCCC(CC)COP(=O)(OCC(CC)CCCC)OCC(CC)CCCC (stereo not given), CN(C)CCCN(C)CCCN(C)C, C=CCc1ccc(OC)c(OC)c1, NCCOCCOCCN, O=C(O)CN(CC(=O)O)CC(=O)O, OCC(O)CO, Cc1occc(=O)c1O, CC(C)(O)c1ccc(CNC(=O)c2cccnc2Oc2ccc(F)cc2)cc1, CC(COCC(C)OC(=O)c1ccccc1)OC(=O)c1ccccc1 (stereo not given), CN(C)C(=O)NC1(c2ccccc2)CCN(CC[C@@]2(c3ccc(F)c(F)c3)CN(C(=O)c3ccccc3)CCO2)CC1, C/C=C/c1ccc(OC)cc1, CCCCCCC(C=O)=Cc1ccccc1, Oc1ccccc1O

AC50, active:
CC1=C(C)S(=O)(=O)CCS1(=O)=O 92.6 µM, CN(C)CCCN1c2ccccc2Sc2ccc(Cl)cc21 81.3 µM, O=C1OC(c2ccc(O)cc2)(c2ccc(O)cc2)c2ccccc21 50 µM, Cc1cc(SC2=C(O)C[C@@](CCc3ccc(N)cc3)(C(C)C)OC2=O)c(C(C)(C)C)cc1CO 16.1 µM, Cc1c(C)c2c(c(C)c1O)CCC(C)(COc1ccc(CC3SC(=O)NC3=O)cc1)O2 (stereo not given) 92.7 µM, CC(C)NCC(O)c1ccc(O)c(O)c1 (stereo not given) 0.212 µM, O=C(NS(=O)(=O)/C=C/c1cccs1)c1ccc(F)cc1Br 27.9 µM
